HTR5A ag: HTR5A agonism, opioid heterodimer counter-screen; P47898; HTR5A agonist assay, luminescence, cell-based; activation, % at 9.3 µM; hit rate 0.61% among 340,000; AID 504692; in the data active = activation mostly above about 9.5%, no sharp cut-off; inactive = mostly below about 7.6%;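 note: 0% = cells with vehicle only and 100% = reference agonist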
Target sequence (P47898 whole entry, looked up): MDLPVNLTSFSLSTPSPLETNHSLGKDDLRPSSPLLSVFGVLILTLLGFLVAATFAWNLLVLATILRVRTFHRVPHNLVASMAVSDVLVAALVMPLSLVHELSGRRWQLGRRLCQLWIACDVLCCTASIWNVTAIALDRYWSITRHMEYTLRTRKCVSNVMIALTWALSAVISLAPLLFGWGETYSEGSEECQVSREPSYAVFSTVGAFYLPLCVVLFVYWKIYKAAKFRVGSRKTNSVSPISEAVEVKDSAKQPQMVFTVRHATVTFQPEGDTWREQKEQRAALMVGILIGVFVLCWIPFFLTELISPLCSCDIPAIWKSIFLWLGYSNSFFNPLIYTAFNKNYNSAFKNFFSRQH
NALP1 yeast inh: blocks the NALP1 inflammasome reconstituted in yeast; AID 2071; hit rate 0.61% among 280,000; S. cerevisiae NALP1/ASC/caspase-1 growth, X-gal OD620, 72 h; inhibition, % at 10 µM; in the data active = inhibition mostly above about 24%, no sharp cut-off; inactive = mostly below about 32%
OPRM1-OPRD1 inv: mu-delta opioid heterodimer inverse agonism. hit rate 0.21% among 340,000. cell-based MOR-DOR heterodimer luminescence. inhibition, % at 9.3 µM. AID 504357; in the data active = inhibition above about 22%, passing the limit was not always enough;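 note: 0% = cells with DMSO and 100% = wells without cells with DMSO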
MOR-DOR ag: OPRM1-OPRD1 heterodimerization agonism. P35372+P41143. cells, luminescence. activation, % at 9.3 µM. hit rate 0.3% among 340,000; in the data active = activation above about 18%;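 note: 0% = vehicle-treated cells and 100% = reference agonist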
PolyA inh: yeast polyadenylation inhibition; S. cerevisiae SKY197-pL101 polyadenylation reporter, beta-gal luminescence; efflux-impaired pdr1/pdr3 knockout yeast; score 100 = 6 SD above DMSO; hit rate 0.02% among 300,000; activity score, % at 12 µM; AID 1875;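 active = lowest replicate activity score at least 50, where 100 means six control SD above control mean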;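 note: yeast exposed to compound for 9 h at 30 °C; higher score means more reporter readthrough which indicates perturbed polyadenylation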
HTR5A inv ctr: inverse agonist of human HTR5A in OPRM1-OPRD1 counter-screen | P47898 | HTR5A cell line, luminescence, inverse agonism | hit rate 0.083% among 340,000 | inhibition, % at 9.3 µM; in the data active = inhibition mostly above about 23%, no sharp cut-off; inactive = mostly below about 18%;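 note: 0% = cells with DMSO and 100% = no-cell wells with DMSO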
OPRM1-D1 inv cf: confirmation of human OPRM1-OPRD1 heterodimerization inverse agonists; shares compounds with OPRM1-OPRD1 inv; cells expressing OPRM1/OPRD1 heterodimer, luminescence; inhibition, % at 9.3 µM; hit rate 20% among 580; AID 504900; in the data active = inhibition above about 32%;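 note: 0% = cells with DMSO and 100% = wells lacking cells with DMSO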
HTR5A inv count: counter-screen for OPRM1-OPRD1 inverse agonists: human HTR5A inverse agonism; shares compounds with OPRM1-OPRD1 inv; HTR5A-expressing cells, luminescence; inhibition, % at 9.3 µM; 580 tested, under 10 active; AID 504914; call rule not given here;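 note: 0% = cells with DMSO and 100% = no-cell wells with DMSO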
Starred values were filed as active, the others as inactive; i = inactive; x = not tested or not shown. Shown are actives, neighbours in structure and some others; about 1.6% of the full set was active somewhere.

SMILES	HTR5A ag	NALP1 yeast inh	OPRM1-OPRD1 inv	MOR-DOR ag	PolyA inh	HTR5A inv ctr	OPRM1-D1 inv cf	HTR5A inv count
Cc1cc(C(=O)Nc2ccc3[nH]ccc3c2)no1	3	18	14	-3	7	11	x	x
CN(C(=O)CSc1n[nH]c(-c2cccs2)n1)C1CCS(=O)(=O)C1 (stereo unspecified)	-6	x	7	-1	3	1	x	x
CC(=O)NC1=NC(=O)/C(=C/c2cc(C)n(-c3cccc(C(=O)O)c3)c2C)S1	x	10	x	x	-10	x	x	x
O=C(Cc1ccccc1)NNc1ccc2ccccc2c1	1	-2	33*	-6	-28	16	-29	2
CCC(C(=O)Nc1ccc(C(=O)Nc2ccccc2C(=O)O)cc1)c1ccccc1 (stereo unspecified)	2	-5	15	-3	5	-1	x	x
Cc1ccc(N=C2C(=O)Nc3ccccc32)cc1C	-2	20	43*	-8	7	22	i	-26
Cc1ccc2nc(-c3ccsc3)c(NC3CCCC3)n2c1	2	3	-8	1	-21	-6	x	x
COc1ccccc1OCC(=O)Nc1cc2c(cc1C(=O)O)OCCCO2	2	9	5	-1	-6	-14	x	x
Nc1c(Cl)ncnc1N/N=C/c1ccc2ccccc2n1	-2	44	32*	-6	x	6	16	8
COc1ccccc1NC(=O)COC(=O)CN1C(=O)C(=O)c2ccccc21	1	2	57*	-8	-25	10	8	6
CCS(=O)(=O)N1CCC(c2nc3ccccc3[nH]2)CC1	-3	7	15	-3	13	18	x	x
Cc1c(Cl)cccc1NC(=S)NNc1ncc(C(F)(F)F)cc1Cl	-8	-55	43*	-8	-5	41	25	28
O=C1c2cc([N+](=O)[O-])ccc2-c2cc(Cl)c(NC(=O)C(F)(F)F)cc21	-3	x	1	0	x	11	x	x
CN1C(=O)C(O)(C2COC(C)(C)CC2=O)c2cc(Br)ccc21 (stereo unspecified)	-7	22	81*	-19	8	7	69*	-5
Cc1ccc(-c2cc(C(=O)Nc3ccc(S(=O)(=O)Nc4ncccn4)cc3)c3ccccc3n2)cc1	-2	27	-2	0	-2	-9	x	x
Cc1cccc(C)c1NC(=S)NNc1ncc(C(F)(F)F)cc1Cl	-3	-13	32*	-5	2	17	-49	-11
Cc1ccccc1NC(=S)NNc1ncc(C(F)(F)F)cc1Cl	-7	-9	46*	-8	6	26	33*	15
C[n+]1cn(Cc2ccc(C#N)cc2)c2ccccc21	2	8	5	-1	2	-9	x	x
CNc1c(NC(=O)C2CCC(C)CC2)c(=O)oc2ccccc12 (stereo unspecified)	0	7	0	0	2	0	x	x
COc1ccc(-c2oc3ccccc3c2C#CC(C)(C)O)cc1	4	x	0	0	x	-13	x	x
Cc1ccc(NNC(=O)c2c(C)noc2C)cc1Cl	0	8	41*	-8	-58	3	23	-1
Cn1cc(/C=C2\SC(=O)NC2=S)c2ccccc21	-4	9	28*	-6	-63	12	9	0
COc1ccc(C[C@@H]2OC3(C=CC(=O)C=C3)O[C@H]2Cc2ccc(OC)cc2)cc1	-2	x	39*	-7	x	9	-20	-19
CN(C(=O)COC(=O)c1cc(S(=O)(=O)N2CCOCC2)ccc1Cl)C1CCS(=O)(=O)C1 (stereo unspecified)	6	x	9	-1	-1	-18	x	x
Cc1ccc(SCC(=O)OCC(=O)N(CC(C)C)C2CCS(=O)(=O)C2)cc1C (stereo unspecified)	1	x	24*	-4	-3	-2	-24	-28
SMILES	HTR5A ag	NALP1 yeast inh	OPRM1-OPRD1 inv	MOR-DOR ag	PolyA inh	HTR5A inv ctr	OPRM1-D1 inv cf	HTR5A inv count
C=CC[C@H](CC(=O)NCCO)C(=O)N[C@H](COC(=O)[C@H](CC=C)CC(=O)OC(C)(C)C)c1ccccc1	0	x	4	-1	x	1	x	x
Cc1ccc(Nc2cc(C)c3c(O)cccc3n2)cc1C	1	x	-4	1	-1	-2	x	x
COc1ccc2c(c1)C(=O)C(=O)N2CC1COc2ccccc2O1 (stereo unspecified)	-5	22	38*	-8	-10	18	22	-2
C#CC(C)OC(=O)Nc1cnccc1C(F)(F)F (stereo unspecified)	8	-5	15	-3	-6	3	x	x
CC1CC(C)CN(C(=O)Cn2ncc3c([nH]c4ccccc43)c2=O)C1 (stereo unspecified)	-3	7	5	-1	27	11	x	x
CCCN(C(=O)CSc1ncccn1)C1CCS(=O)(=O)C1 (stereo unspecified)	3	x	13	-3	x	-9	x	x
Oc1c(C=Nc2ccccc2Cl)[nH]c2ccccc12	-2	2	48*	-9	18	5	2	7
COC(=O)c1ccc(C)c(-n2c(=O)n(Cc3ccccc3)c(=O)c3[nH]cnc32)c1	-7	0	52*	-12	-2	24	-46	9
CCOC(=O)c1c(C)[nH]c(O)c1C=Nc1ccc(C(F)(F)F)cc1	-2	7	-65	13	8	-50	x	x
Cc1ccc(NNC(=O)c2ccno2)cc1Cl	3	15	52*	-10	-25	5	-40	-268
Cc1ccc(N=C2C(=O)Nc3ccccc32)cc1	-2	-2	49*	-10	15	8	-71	9
CCN(CC)c1ccc(N=C2C(=O)Nc3ccccc32)cc1	-3	10	24	-5	-4	10	x	x
Cc1ccc(Cl)c2c1NC(=O)C2=O	-4	x	86*	-19	x	23	74*	9
CC(C)(C)c1nnc(NC(=S)Nc2ccccc2)s1	-4	-8	38*	-7	-18	11	-17	6
CC1(C)CN(c2ccccc2)N(C(=O)c2ccc(F)cc2)C1=O	3	0	46*	-9	-10	-9	-10	-136
CCCCC(=O)NC(=S)NNC(=O)CCc1ccccc1	-8	x	39*	-8	-8	25	16	5
COc1ccccc1N(/N=C1\Sc2ccccc2C1=O)C(C)=O	-9	x	75*	-15	-7	17	-18	-6
CC(C)C1OC2c3cccc4cccc(c34)C2N1c1ccccc1 (stereo unspecified)	-7	-10	65*	-13	-3	-5	1	0
C[C@H]1CCC/C=C/[C@@H]2C[C@H](O)C[C@H]2[C@H](O)[C@H](S(=O)c2ccc(O)cc2)CC(=O)O1 (stereo partly specified)	0	x	44*	-10	x	0	-64	-19
Cn1c(=O)[nH]c(=O)c2c1nc(Br)n2C/C=N/Nc1ccccc1	2	3	35*	-7	-5	-6	i	-26
